Measurements taken from PubChem BioAssay AID1159580 (chemical genetic matrix, 2015).
Several values for one entry are separate records, joined by “and”; a condition that tells them apart may be missing. Identical values can stand only once. About 2,000 (36%) of roughly 5,500 compounds were called active. About 18% were inconclusive and are not listed. Cut-off read from the data, not from the text of the source: active = normalized growth mostly below about 0.91 (no sharp cut-off); inconclusive = no clear call, values can overlap the other calls; inactive = mostly above about 0.92. This is one part of the list.

Assay: chemical genetic growth profiling, strain panel (AID 1159580);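 note: tested at 20 µM; growth read once vehicle control cultures reached saturation at 30 °C; 1 = growth at the plate median or of vehicle wells; lower values mean less growth of the strain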
Details: S. cerevisiae deletion strains, growth OD

Measured: normalized growth

COc1cc2c(cc1OC)[C@@H]1C(=O)c3ccc4c(c3O[C@@H]1CO2)CC(C(C)C)O4 (some centres not stated)
inactive: locus YAL021C, strain ccr4, stronger effect = lower value 0.989 | locus YAL026C, strain drs2, stronger effect = lower value 0.969 | locus YAL030W, strain snc1, stronger effect = lower value 0.998 | locus YBL061C, strain skt5, stronger effect = lower value 1 | locus YBR009C, strain hhf1, stronger effect = lower value 0.938 | locus YBR021W, strain FUR4, stronger effect = lower value 0.993 | locus YBR023C, strain chs3, stronger effect = lower value 0.981 | locus YBR171W, strain sec66, stronger effect = lower value 0.974 | locus YBR229C, strain ROT2, stronger effect = lower value 0.994 | locus YBR231C, strain swc5, stronger effect = lower value 0.932 | locus YBR279W, strain paf1, stronger effect = lower value 0.982 | locus YCL011C, strain gbp2, stronger effect = lower value 0.991 | locus YCL016C, strain dcc1, stronger effect = lower value 0.984 | locus YCL029C, strain bik1, stronger effect = lower value 1.02 | locus YCL061C, strain MRC1, stronger effect = lower value 0.96 | locus YCL069W, strain vba3, stronger effect = lower value 0.99 | locus YCR088W, strain abp1, stronger effect = lower value 0.99 | locus YDL005C, strain med2, stronger effect = lower value 0.978 | locus YDL035C, strain GPR1, stronger effect = lower value 0.972 | locus YDL040C, strain nat1, stronger effect = lower value 0.985 | locus YDL074C, strain BRE1, stronger effect = lower value 0.952 | locus YDL101C, strain DUN1, stronger effect = lower value 0.982 | locus YDL185W, strain tfp1, stronger effect = lower value 1.01 | locus YDL192W, strain arf1, stronger effect = lower value 1.01 | locus YDR001C, strain nth1, stronger effect = lower value 0.987 | locus YDR069C, strain doa4, stronger effect = lower value 1 | locus YDR101C, strain arx1, stronger effect = lower value 0.998 | locus YDR137W, strain rgp1, stronger effect = lower value 0.89 | locus YDR150W, strain NUM1, stronger effect = lower value 1.01 | locus YDR159W, strain sac3, stronger effect = lower value 0.957 | locus YDR162C, strain NBP2, stronger effect = lower value 0.941 | locus YDR195W, strain ref2 0.982 | locus YDR297W, strain sur2, stronger effect = lower value 0.972 | locus YDR318W, strain mcm21, stronger effect = lower value 1 | locus YDR334W, strain swr1, stronger effect = lower value 0.99 | locus YDR335W, strain msn5, stronger effect = lower value 1.01 | locus YDR388W, stronger effect = lower value 1.01 | locus YDR502C, strain sam2, stronger effect = lower value 0.998 | locus YEL003W, strain gim4, stronger effect = lower value 0.959 | locus YEL037C, strain rad23, stronger effect = lower value 0.999 | locus YEL061C, strain CIN8 (second series), stronger effect = lower value 0.99 | locus YEL061C, strain CIN8, stronger effect = lower value 1 | locus YER015W, strain faa2, stronger effect = lower value 0.965 | locus YER016W, strain bim1, stronger effect = lower value 0.984 | locus YER110C, stronger effect = lower value 1.01 | locus YER111C, strain swi4, stronger effect = lower value 1.01 | locus YER155C, strain BEM2 (second series), stronger effect = lower value 0.931 | locus YER155C, strain BEM2, stronger effect = lower value 1 | locus YER167W, strain BCK2, stronger effect = lower value 1 | locus YFR010W, strain ubp6, stronger effect = lower value 0.98 | locus YGL078C, strain dbp3, stronger effect = lower value 1.01 | locus YGL086W, strain mad1, stronger effect = lower value 0.985 | locus YGL167C, strain pmr1, stronger effect = lower value 0.987 | locus YGL173C, strain kem1, stronger effect = lower value 0.977 | locus YGL227W, strain vid30, stronger effect = lower value 0.975 | locus YGL240W, strain doc1, stronger effect = lower value 0.956 | locus YGL248W, strain PDE1, stronger effect = lower value 0.979 | locus YGL253W, strain hxk2, stronger effect = lower value 0.96 | locus YGR135W, strain pre9, stronger effect = lower value 1.02 | locus YGR252W, strain gcn5, stronger effect = lower value 0.895 | locus YHR013C, strain ard1, stronger effect = lower value 0.998 | locus YHR027C, strain rpn1, stronger effect = lower value 0.993 | locus YHR030C, strain SLT2, stronger effect = lower value 1.01 and 1.04 | locus YHR079C, strain IRE1 (second series), stronger effect = lower value 1.01 | locus YHR079C, strain IRE1, stronger effect = lower value 1.07 | locus YHR094C, strain hxt1, stronger effect = lower value 1.01 | locus YHR129C, strain ARP1, stronger effect = lower value 0.998 | locus YHR142W, strain chs7, stronger effect = lower value 0.986 | locus YHR200W, strain rpn10, stronger effect = lower value 1.02 | locus YIL066C, strain RNR3, stronger effect = lower value 0.945 | locus YIL073C, strain SPO22, stronger effect = lower value 1.03 | locus YIL125W, strain kgd1, stronger effect = lower value 0.989 | locus YIR030C, strain dcg1, stronger effect = lower value 1 | locus YJL092W, strain hpr5, stronger effect = lower value 0.994 | locus YJL095W, strain BCK1 (second series), stronger effect = lower value 0.98 | locus YJL095W, strain BCK1, stronger effect = lower value 0.944 and 1.04 | locus YJL115W, strain asf1, stronger effect = lower value 0.987 | locus YJL129C, strain trk1, stronger effect = lower value 0.92 | locus YJL134W, strain LCB3, stronger effect = lower value 1.01 | locus YJL154C, strain vps35, stronger effect = lower value 0.993 | locus YJL164C, strain tpk1, stronger effect = lower value 0.981 | locus YJL166W, strain qcr8, stronger effect = lower value 0.934 | locus YJL168C, strain set2, stronger effect = lower value 1.01 | locus YJL187C, strain SWE1 (second series), stronger effect = lower value 0.981 | locus YJR043C, strain POL32, stronger effect = lower value 0.976 | locus YJR066W, strain TOR1, stronger effect = lower value 0.987
active: locus YDR392W, strain spt3, stronger effect = lower value 0.707
